Where a name gives a salt, the structure may show the parent alone.

This test deals with Danio rerio larvae (5 dpf). Kind of test: excitability (activity period 17 minus period 16, 1-s interval sound) minus DMSO control (percentage points); higher = more acoustic excitability than DMSO larvae. Particulars: 10 µM; exposure time: 3 h pre-incubation + 3 h imaging. The procedure: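 Wild-type 5 dpf zebrafish larvae (n=48 per drug, 96-well plates, 28.5 °C) were exposed to Tocris FDA-approved library compounds at 10 µM (0.1% DMSO) for 3 h before and 3 h during imaging. Images were taken every 6 s during visual (moving coloured lines) and acoustic stimuli, and larvae were tracked with the DeepLabCut-based Z-LaP Tracker. Each behavioural measure is the treated-group mean minus the DMSO vehicle control mean (n=844), in percentage points. This mapping covers compounds with 4-character plate codes.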
Regarding `CC(O)(CS(=O)(=O)c1ccc(F)cc1)C(=O)Nc1ccc(C#N)c(C(F)(F)F)c1` (stereo unspecified) [Bicalutamide], the excitability turned out to be 3.42.
The figure for `CN1C[C@H](C(=O)N[C@]2(C)O[C@@]3(O)[C@@H]4CCCN4C(=O)[C@H](Cc4ccccc4)N3C2=O)C[C@@H]2c3cccc4[nH]cc(c34)C[C@H]21` [Dihydroergotamine mesylate] is 0.33; for `CC[C@@H](C(N)=O)N1CCCC1=O` [Levetiracetam] it is 1.58; for `CC(C)C[C@H]1C(=O)N2CCC[C@H]2[C@]2(O)O[C@](NC(=O)[C@@H]3C=C4c5cccc6[nH]c(Br)c(c56)C[C@H]4N(C)C3)(C(C)C)C(=O)N12` [Bromocriptine mesylate] it is 18.2.
As to `N[C@@H]1C[C@H]1c1ccccc1` [Tranylcypromine hydrochloride], the excitability came to 3.55.
For `O=c1[nH]c2ccccc2n1C1CCN(CCCC(c2ccc(F)cc2)c2ccc(F)cc2)CC1` [Pimozide], the excitability is -0.377.
In the case of `C=C1C[C@@H]2[C@H](CC[C@]3(C)C(=O)CC[C@@H]23)[C@@]2(C)C=CC(=O)C=C12` [Exemestane], the excitability amounted to 11.9.
As for `COc1cc2c(cc1OC)C1CC(=O)C(CC(C)C)CN1CC2` (stereo unspecified) [Tetrabenazine], the excitability was 22.4.
The figure for `C=CCN1C[C@H](C(=O)N(CCCN(C)C)C(=O)NCC)C[C@@H]2c3cccc4[nH]cc(c34)C[C@H]21` [Cabergoline] is 12.4; for `Cc1cccc([C@H](C)c2c[nH]cn2)c1C` [Dexmedetomidine hydrochloride] it is 5.7.
In the case of `CCN(C)C(=O)Oc1cccc([C@H](C)N(C)C)c1` [Rivastigmine tartrate], the excitability worked out at 3.52.
